The full data set covers some 8,800 targets. This sample favours those with a hit. About 0.5% of all pairs of compound and target were hits. Values without a mark were called inactive.

Sequence of UniProt Q8N5C7 (Q8N5C7 whole entry, looked up): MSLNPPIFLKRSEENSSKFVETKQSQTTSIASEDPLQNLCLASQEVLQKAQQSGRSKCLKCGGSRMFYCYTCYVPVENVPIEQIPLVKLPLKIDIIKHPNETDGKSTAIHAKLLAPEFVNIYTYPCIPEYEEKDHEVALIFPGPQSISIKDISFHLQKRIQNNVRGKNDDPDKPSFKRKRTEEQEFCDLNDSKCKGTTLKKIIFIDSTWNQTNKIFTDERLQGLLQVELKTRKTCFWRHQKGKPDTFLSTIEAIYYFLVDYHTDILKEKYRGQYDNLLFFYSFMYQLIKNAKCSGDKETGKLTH
Sequence of UniProt Q9NZJ0 (Q9NZJ0 whole entry, looked up): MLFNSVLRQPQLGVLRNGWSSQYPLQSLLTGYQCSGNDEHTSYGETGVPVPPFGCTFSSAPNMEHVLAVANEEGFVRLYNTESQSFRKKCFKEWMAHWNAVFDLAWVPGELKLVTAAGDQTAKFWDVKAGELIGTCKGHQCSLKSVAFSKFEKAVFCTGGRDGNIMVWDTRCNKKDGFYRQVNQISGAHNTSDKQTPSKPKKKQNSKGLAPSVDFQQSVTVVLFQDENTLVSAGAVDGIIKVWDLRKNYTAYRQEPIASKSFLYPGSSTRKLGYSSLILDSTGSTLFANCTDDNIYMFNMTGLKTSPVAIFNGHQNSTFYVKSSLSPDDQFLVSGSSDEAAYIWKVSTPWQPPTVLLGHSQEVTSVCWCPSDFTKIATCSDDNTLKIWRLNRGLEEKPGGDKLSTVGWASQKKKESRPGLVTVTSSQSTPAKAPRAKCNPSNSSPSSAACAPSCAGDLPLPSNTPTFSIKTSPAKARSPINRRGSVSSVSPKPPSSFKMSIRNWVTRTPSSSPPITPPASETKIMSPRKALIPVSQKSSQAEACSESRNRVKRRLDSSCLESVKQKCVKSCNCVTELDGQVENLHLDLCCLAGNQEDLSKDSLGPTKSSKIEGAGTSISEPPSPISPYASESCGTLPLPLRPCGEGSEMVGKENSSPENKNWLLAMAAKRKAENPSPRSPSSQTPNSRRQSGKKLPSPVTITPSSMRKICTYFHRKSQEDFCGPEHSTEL
Sequence of UniProt P37268 (P37268 whole entry, looked up): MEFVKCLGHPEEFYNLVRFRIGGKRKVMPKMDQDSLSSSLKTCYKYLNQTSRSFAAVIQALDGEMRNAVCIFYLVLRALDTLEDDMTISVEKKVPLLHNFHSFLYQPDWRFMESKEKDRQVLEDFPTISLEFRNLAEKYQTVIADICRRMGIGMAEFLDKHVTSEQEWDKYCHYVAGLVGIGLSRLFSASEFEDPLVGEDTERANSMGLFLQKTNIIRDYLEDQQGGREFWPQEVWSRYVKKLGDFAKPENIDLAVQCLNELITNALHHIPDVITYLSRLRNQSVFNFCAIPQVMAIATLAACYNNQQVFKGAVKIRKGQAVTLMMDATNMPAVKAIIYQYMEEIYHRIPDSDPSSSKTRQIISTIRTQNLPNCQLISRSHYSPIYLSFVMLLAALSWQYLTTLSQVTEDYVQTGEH
Sequence of UniProt Q8NEZ5 (Q8NEZ5 whole entry, looked up): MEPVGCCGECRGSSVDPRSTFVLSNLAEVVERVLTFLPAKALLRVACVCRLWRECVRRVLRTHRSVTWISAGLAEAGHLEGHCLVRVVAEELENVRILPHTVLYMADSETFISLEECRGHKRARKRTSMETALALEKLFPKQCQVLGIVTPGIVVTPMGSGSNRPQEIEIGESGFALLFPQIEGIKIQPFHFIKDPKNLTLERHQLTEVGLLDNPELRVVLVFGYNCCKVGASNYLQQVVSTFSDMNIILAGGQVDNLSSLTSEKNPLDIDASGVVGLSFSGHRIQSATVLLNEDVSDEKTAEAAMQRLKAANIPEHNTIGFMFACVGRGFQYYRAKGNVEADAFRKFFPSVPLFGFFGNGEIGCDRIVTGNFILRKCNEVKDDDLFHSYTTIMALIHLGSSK
Sequence of UniProt Q9UJ14 (Q9UJ14 whole entry, looked up): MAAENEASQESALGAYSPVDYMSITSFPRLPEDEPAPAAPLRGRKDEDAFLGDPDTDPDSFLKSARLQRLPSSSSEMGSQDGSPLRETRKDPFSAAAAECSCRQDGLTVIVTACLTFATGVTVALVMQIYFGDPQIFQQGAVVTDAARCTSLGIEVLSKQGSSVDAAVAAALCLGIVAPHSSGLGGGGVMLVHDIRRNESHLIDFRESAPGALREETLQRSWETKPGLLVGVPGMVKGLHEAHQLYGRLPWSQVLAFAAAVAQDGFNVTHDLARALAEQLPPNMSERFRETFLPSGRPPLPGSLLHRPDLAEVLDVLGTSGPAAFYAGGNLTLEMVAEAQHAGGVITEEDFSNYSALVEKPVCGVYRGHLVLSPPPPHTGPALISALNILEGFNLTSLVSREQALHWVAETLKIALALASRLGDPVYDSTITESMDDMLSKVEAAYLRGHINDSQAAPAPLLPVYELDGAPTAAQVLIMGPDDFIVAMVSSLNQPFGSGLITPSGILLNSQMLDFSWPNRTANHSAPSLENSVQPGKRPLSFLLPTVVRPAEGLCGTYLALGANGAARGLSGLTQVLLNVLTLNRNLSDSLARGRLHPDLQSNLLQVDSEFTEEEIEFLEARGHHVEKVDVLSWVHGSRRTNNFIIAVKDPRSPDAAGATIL
Sequence of UniProt Q9NX74 (Q9NX74 whole entry, looked up): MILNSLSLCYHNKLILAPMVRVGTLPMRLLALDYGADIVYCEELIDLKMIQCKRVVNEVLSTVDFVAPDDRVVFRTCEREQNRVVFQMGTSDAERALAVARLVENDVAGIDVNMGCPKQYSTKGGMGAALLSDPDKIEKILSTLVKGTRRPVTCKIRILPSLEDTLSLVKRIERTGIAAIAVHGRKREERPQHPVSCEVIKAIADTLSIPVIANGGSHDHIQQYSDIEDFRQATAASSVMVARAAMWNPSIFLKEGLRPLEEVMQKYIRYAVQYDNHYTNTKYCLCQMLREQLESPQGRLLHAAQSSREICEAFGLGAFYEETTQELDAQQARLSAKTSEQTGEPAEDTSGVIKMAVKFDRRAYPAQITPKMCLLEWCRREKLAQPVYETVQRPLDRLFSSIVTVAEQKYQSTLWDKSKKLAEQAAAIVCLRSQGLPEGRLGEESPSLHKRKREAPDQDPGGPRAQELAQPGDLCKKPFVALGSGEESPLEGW
Sequence of UniProt Q5T0N5 (Q5T0N5 whole entry, looked up): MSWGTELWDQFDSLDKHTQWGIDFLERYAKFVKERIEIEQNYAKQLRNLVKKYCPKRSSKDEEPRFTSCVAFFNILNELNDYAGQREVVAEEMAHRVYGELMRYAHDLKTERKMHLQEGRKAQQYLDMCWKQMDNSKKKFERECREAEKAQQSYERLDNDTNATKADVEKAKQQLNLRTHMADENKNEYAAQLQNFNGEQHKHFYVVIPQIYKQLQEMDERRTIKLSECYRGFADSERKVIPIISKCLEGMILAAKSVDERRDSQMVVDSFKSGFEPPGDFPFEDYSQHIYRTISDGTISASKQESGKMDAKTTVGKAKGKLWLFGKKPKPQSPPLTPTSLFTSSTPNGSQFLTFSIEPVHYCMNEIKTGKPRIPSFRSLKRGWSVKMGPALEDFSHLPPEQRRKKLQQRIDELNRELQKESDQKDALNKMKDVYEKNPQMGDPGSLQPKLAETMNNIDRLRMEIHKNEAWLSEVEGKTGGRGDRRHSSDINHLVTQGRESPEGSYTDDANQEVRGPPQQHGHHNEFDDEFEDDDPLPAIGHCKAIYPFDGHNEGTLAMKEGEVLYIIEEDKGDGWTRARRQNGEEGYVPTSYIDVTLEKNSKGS
Sequence of UniProt O15117 (O15117 whole entry, looked up): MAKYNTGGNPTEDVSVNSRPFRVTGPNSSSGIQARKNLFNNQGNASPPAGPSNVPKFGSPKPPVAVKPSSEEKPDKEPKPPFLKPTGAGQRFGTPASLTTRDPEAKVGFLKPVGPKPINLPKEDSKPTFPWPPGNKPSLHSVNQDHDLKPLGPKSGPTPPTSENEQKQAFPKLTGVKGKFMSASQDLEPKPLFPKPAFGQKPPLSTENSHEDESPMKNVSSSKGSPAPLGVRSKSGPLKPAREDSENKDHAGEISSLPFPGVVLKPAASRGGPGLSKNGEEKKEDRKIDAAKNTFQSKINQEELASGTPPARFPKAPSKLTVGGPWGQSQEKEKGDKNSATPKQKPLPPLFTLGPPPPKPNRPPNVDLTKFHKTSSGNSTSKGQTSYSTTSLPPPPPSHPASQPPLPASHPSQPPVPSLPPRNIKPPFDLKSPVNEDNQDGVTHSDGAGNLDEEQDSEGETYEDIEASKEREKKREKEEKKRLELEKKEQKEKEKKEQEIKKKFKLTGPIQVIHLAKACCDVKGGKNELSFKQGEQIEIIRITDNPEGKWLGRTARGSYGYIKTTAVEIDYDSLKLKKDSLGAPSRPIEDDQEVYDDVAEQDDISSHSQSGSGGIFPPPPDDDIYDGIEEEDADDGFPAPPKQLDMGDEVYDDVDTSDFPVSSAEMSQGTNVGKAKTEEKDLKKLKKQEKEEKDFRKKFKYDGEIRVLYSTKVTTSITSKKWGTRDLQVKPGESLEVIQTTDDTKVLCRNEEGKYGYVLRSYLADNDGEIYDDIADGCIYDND
Sequence of UniProt P48507 (P48507 whole entry, looked up): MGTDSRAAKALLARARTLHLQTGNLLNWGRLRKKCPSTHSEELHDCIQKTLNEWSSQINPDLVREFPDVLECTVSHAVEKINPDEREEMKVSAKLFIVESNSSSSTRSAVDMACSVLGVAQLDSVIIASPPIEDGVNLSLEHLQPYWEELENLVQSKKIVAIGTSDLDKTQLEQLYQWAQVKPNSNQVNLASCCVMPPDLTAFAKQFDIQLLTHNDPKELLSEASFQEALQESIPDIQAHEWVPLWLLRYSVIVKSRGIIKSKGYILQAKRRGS
Sequence of UniProt Q9H8W3 (Q9H8W3 whole entry, looked up): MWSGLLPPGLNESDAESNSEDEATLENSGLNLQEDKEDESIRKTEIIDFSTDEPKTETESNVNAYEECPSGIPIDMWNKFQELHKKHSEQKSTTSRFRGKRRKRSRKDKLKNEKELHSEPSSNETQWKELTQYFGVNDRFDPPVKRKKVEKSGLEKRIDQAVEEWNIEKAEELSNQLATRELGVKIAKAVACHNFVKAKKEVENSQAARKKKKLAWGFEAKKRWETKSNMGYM

Compound in this experiment: O=C1NC(=O)C(c2cnc3ccccn23)=C1c1cn2c3c(cc(F)cc13)CN(C(=O)N1CCCCC1)CC2
As to the kind of experiment: log2 fold change, soluble protein after heating vs DMSO (PISA); higher = thermal stabilisation; K562 lysate, 10 uM; active = over 0.2 and 3.5 SD of the protein, either way, in both replicates (recomputed). Put shortly: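 Pellets of K562 cells were dounce-homogenised in PBS pH 7.4 with 1 mM MgCl2, and the crude extract was held at 1 mg/mL protein for a 30 min treatment with 10 μM compound. Aliquots were heated for 3 min over 48°C-58°C and pooled before NP-40 was added to 0.5% at 4°C. The supernatant from 21,000xg for 90 min was quantified by TMTpro 16plex LC-MS/MS with channel sums equalised. Values are reported from duplicates as log-two fold change in thermal stability relative to solvent controls.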
For the target DTL (UniProt Q9NZJ0), the log2 fold change is 0.052.
Next, EXOC1 (UniProt Q9NV70): -0.019; EEFSEC (UniProt P57772): -0.012; ETFRF1 (UniProt Q6IPR1): 0.051.
As for GGT7 (UniProt Q9UJ14), the log2 fold change was 0.015.
For the target FLAD1 (UniProt Q8NFF5), the log2 fold change was -0.005.
To DST (UniProt Q03001) belongs 0.01; to EP400 isoform 5 (UniProt Q96L91), -0.025; to FDFT1 (UniProt P37268), 0.004.
Next, ENGASE (UniProt Q8NFI3): -0.013; ERAL1 (UniProt O75616): -0.044; EED, A0A5F9ZI63: -0.018.
Regarding DUS3L (UniProt Q96G46), the log2 fold change was -0.007.
To DUS2 (UniProt Q9NX74) belongs -0.037; to FYB1 isoform 3 (UniProt O15117), 0.
To FARSA (UniProt Q9Y285) belongs -0.006; to FBRSL1, A0A3B3IRR3, 0.069; to ECI2 (UniProt O75521), 0.284 (active).
In the case of FBXO22 (UniProt Q8NEZ5), the log2 fold change is -0.018.
Next, DYNC1I2 isoform 2 (UniProt Q13409): 0.054.
To FAM118B (UniProt Q9BPY3) belongs 0; to GCLM (UniProt P48507), 0.032; to EMP3 (UniProt P54852), -0.014.
Consider DTWD1 (UniProt Q8N5C7), for which the log2 fold change is -0.028.
To FAM204A (UniProt Q9H8W3) belongs 0.044; to FNBP1L (UniProt Q5T0N5), -0.041; to GAA (UniProt P10253), -0.056.
To FOXK1 (UniProt P85037) belongs -0.048; to FKBP1A (UniProt P62942), 0.068; to GEMIN5 (UniProt Q8TEQ6), -0.001.
FNTB (UniProt P49356): the log2 fold change is -0.032.
For DSN1 (UniProt Q9H410), the log2 fold change is 0.008.
Regarding FBXO30 (UniProt Q8TB52), the log2 fold change is -0.019.
Next, GALNT2 (UniProt Q10471): -0.09.
